This test in a line: Identification of antibody-drug conjugate (ADC) payloads which are substrates of ATP-binding cassette drug efflux transporters: ABCG2-HEK293-pcDNA cell line. As to conditions: ABCG2-HEK293 transfected cells viability, CellTiter-Glo, 48 h. An excerpt:
Antibody-drug conjugates (ADCs) feature an antibody recognizing a specific protein joined to a potent toxic payload. Numerous antibody-drug conjugates have received FDA approval; however, clinical resistance arises. Resistance mechanisms include decreased expression or mutation of the antibody target, impaired payload release, or increased expression of ATP-binding cassette (ABC) efflux transporters associated with multidrug resistance. We therefore sought to characterize the interaction of ABC multidrug transporters with ADC payloads. We performed a high-throughput screen with 27 common ADC payloads using cells lines expressing ABC transporters P-glycoprotein (P-gp, encoded by ABCB1) or ABCG2 (encoded by ABCG2). Confirmatory assays were also performed using cells transfected to express P-gp, ABCG2, or MRP1 (encoded by ABCC1). Several commonly used ADC payloads were substrates of P-gp, including calicheamicin gamma1, monomethyl auristatin E, DM1, and DM4. All the pyrrolobenzodiazepines tested - SJG136, SGD-1882, SG2057, and SG3199 - were substrates of P-gp, ABCG2, and MRP1. […] These findings highlight the risk of transporter-mediated resistance with certain ADC payloads and underscore the importance of selecting payloads that evade ABC transporter recognition in future ADC development.
HEK-293 cells were transfected with empty vector (pcDNA) or vector containing the human ABCB1 (MDR-19), ABCG2 (R-5), or ABCC1 gene (MRP1) and were maintained in EMEM with 2 mg/mL G418 added to maintain transporter expression. The HeLa derivative KB-3-1 and the P-gp overexpressing KB-8-5-11 subline were maintained in DMEM; KB-8-5-11 additionally received 100 ng/mL colchicine. H460 parental cells were obtained from the Division of Cancer Treatment and Diagnosis Tumor Repository, National Cancer Institute at Frederick, MD and were cultured in RPMI. The ABCG2 expressing subline H460 MX20 was generated by selecting H460 cells in 20 nM mitoxantrone. Media in all cases was supplemented with 10% FBS and 1% penicillin-streptomycin. We explored 27 common ADC payloads, in two orthogonal, paired cell line sets-a drug selected and transfected set for each transporter--to identify substrates of the ABC transporters P-gp and ABCG2. Compounds were sourced from Levena Biopharma (San Diego, CA), Selleck Chem (Houston, TX), ChemieTek (Indianapolis, IN), or Microsource Discovery Systems (Gaylordsville, CT). Screening was performed as previously described. Briefly, cells were plated at a density of 500 cells/well in 1536 well plates with compounds added using a 1536-head pin tool (Kalypsys, San Diego CA). Cells were incubated with cytotoxic drugs and processed with CellTiter Glo reagent (Promega, Madison, WI) to determine viability after 48 hours. P-gp substrates were identified by comparing compound activity between paired sets of low-expressing (sensitive) and over-expressing (resistant) cell lines.
(In general: In ATP-based viability assays light output follows the ATP content of the culture.)

The structures appear in SMILES notation. Results filed as inconclusive are left out. The source made the active and inactive calls. The call rests on the fitted dose curve; in most records, active means well fitted inhibition curve with a large enough effect; inconclusive means small, poorly fitted or top-dose-only effect; inactive means flat fitted curve, though single readings scatter.

For the molecule `COc1cc2cc(c1Cl)N(C)C(=O)C[C@H](OC(=O)C(C)C)[C@]1(C)O[C@H]1[C@H](C)[C@@H]1C[C@@](O)(NC(=O)O1)[C@H](OC)C=CC=C(C)C2`, the Potency is 1.1 nM (active).
As for `CC[C@H](C)[C@H](NC(=O)[C@H]1CCCCN1C)C(=O)N(C)[C@H](C[C@@H](OC(C)=O)c1nc(C(=O)N[C@@H](Cc2ccccc2)C[C@H](C)C(=O)O)cs1)C(C)C`, the figure is 23.8 nM (active); as for `CC[C@H](C)[C@@H]([C@@H](CC(=O)N1CCC[C@H]1[C@H](OC)[C@@H](C)C(=O)N[C@H](C)[C@@H](O)c1ccccc1)OC)N(C)C(=O)[C@@H](NC(=O)[C@H](C(C)C)N(C)C)C(C)C`, 9.5 nM (active); as for `CC[C@@]1(O)C(=O)OCc2c1cc1n(c2=O)Cc2cc3ccccc3nc2-1`, 15 nM (active).
Take `COc1cc2cc(c1Cl)N(C)C(=O)C[C@H](OC(=O)[C@H](C)N(C)C(=O)CCC(C)(C)S)[C@]1(C)OC1[C@H](C)C1C[C@@](O)(NC(=O)O1)[C@H](OC)/C=C/C=C(\C)C2` (some centres not stated): the Potency was 2.4 nM (active).
For `COc1cc2cc(C(=O)N3C[C@@H](CCl)c4c3cc(O)c3ccccc43)[nH]c2c(OC)c1OC`, the Potency was 7.5 nM (active).
On to `COc1cc2cc(c1Cl)N(C)C(=O)C[C@H](OC(=O)[C@H](C)N(C)C(=O)CCS)[C@]1(C)OC1[C@H](C)C1C[C@@](O)(NC(=O)O1)[C@H](OC)/C=C/C=C(\C)C2` (some centres not stated), for which the Potency is 9.5 nM (active).
